The full list was thinned out, with hits kept by preference.
IMPase Li cell = IMPase inhibition in cells with lithium potentiation; CHO-M1 cells, IP1 TR-FRET (IP-One), carbachol + lithium; Potency, µM (doses to about 59.4 µM), usual class: inhibitors; hit rate 0.35% among 210,000;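 further: IP1 builds up when IMPase is blocked and the TR-FRET signal falls; nearly all actives have a fitted effect of over 50% in size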
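CHO cells stably expressing M1 receptor (2000/well, cultured 16–30 h) treated 30 min at 37C with compound plus low lithium. Cytosolic IP1 by TR-FRET (665/620 ratio and 620 channel) after 10 min lysis; AC50 by Hill fit.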
12-hLO inh = inhibitors of human 12-lipoxygenase (ALOX12). hit rate 0.12% among 150,000. AID 1452. P18054. Potency, µM (highest dose often 57.1 µM), usual class: inhibitors. purified 12-hLO, xylenol orange hydroperoxide absorbance; further: nearly all actives have a fitted effect of over 55% in size
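Lipoxygenase turnover measured by absorbance at 573 and 405 nm after Fe-XO development. Human 12hLO 150 nM, arachidonate 40 uM, pH 7.0 Hepes buffer with detergent; 15 min compound preincubation, 30 min reaction.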
IMPase inh = IMPase inhibition in cells; CHO-M1 cells, IP1 accumulation, HTRF TR-FRET ratio; inhibition (IP1 accumulation), % at 46.1 µM; 120,000 tested, under 10 active; AID 901; active means well fitted curve in the direction sought with a large enough effect in the signal ratio, not every such curve was filed as active; inconclusive means small, poorly fitted or top-dose-only effect, or a change in a side signal; inactive means no such curve, though single readings can be large or run the other way; the % refers to the signal ratio;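 further: cells stimulated with carbachol in lithium chloride buffer; higher means more IMPase inhibition seen as more IP1 and lower FRET ratio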
Target sequence (P97697 whole entry, looked up): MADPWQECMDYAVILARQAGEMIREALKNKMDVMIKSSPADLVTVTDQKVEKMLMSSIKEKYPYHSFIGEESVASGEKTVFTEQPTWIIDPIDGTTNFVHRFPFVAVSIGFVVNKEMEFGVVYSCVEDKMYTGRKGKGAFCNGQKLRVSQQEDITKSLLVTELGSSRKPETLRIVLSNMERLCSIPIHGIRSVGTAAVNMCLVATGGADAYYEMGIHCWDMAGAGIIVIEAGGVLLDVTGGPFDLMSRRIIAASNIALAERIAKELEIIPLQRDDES
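Cellular IMPase inhibition is scored as a rise in cytosolic IP1, detected by competitive TR-FRET between d2-labelled IP1 and a europium anti-IP1 antibody. M1-expressing CHO cells were stimulated with carbachol for 30 min at 37C, with lithium (50 mM LiCl) present in the buffer.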
PNC inhibitor = perinucleolar compartment assembly inhibition; PC3M PTB-GFP, PNC prevalence imaging, 16 h; stronger effect = lower value; activity change (PNC), negative = inhibition, % at 10 µM; hit rate 3.1% among 140,000; AID 2417;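 active means readout at or below -70, meaning at least 70% loss of cells showing the perinucleolar compartment, a nuclear body marking cancer cells; inconclusive means readout between -30 and a set limit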
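Read-out is percentage of cells bearing a perinucleolar compartment, from automated 20x imaging of fixed, Hoechst-stained PC3M PTB-GFP cells. Cells were seeded 4 h, then exposed 16 h to compound (23 nl of library stock) in duplicate plates.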
Hits are given with their value; i = inactive; ? = inconclusive; nt = not tested or not shown; [ ] = dose if it differs, or a comment. Unless noted, the call rests on the fitted dose curve; in most records, active means well fitted curve in the direction sought with a large enough effect; inconclusive means small, poorly fitted or top-dose-only effect, or another doubt; inactive means no such curve, though single readings can be large; an effect the other way counts as inactive or inconclusive.

SMILES	IMPase Li cell	12-hLO inh	IMPase inh	PNC inhibitor
O=[N+]([O-])c1ccc(CSc2ncnc3c2ncn3[C@@H]2O[C@H](CO)[C@H](O)[C@H]2O)cc1	i	nt	nt	nt
CCOP(=O)(c1ccccc1)c1nc(-c2ccc(F)cc2)oc1N1CCCCC1 (stereo unspecified)	i	i	i	-87.4
CCOC(=O)C(O)(CC(=O)c1ccc(OC)cc1)C(F)(F)F (stereo unspecified)	i	i	i	-81.0
NS(=O)(=O)c1ccc(NC(=S)NC(=O)c2ccc(-c3ccccc3)cc2)cc1	11µM	i	i	i
Cc1cc(NC(=O)c2c([N+](=O)[O-])cnn2C)no1	i	i	i	?
Cc1nc(SCc2ccccc2)c([N+](=O)[O-])[nH]1	i	i	nt	-107
Cc1ccc(-n2nnnc2-c2nc3ccccc3s2)cc1	i	i	nt	-134.0
COc1ccccc1OCCNC1CCCC1	i	i	i	-98
CC(=O)N1CCN(c2ccc(NCc3ccc(C)s3)cc2)CC1	i	11.2µM	i	?
CCOC(=O)CSc1nc2cc(C(=O)NCC3CCCO3)ccc2c(=O)n1Cc1ccco1 (stereo unspecified)	i	i	i	-87.8
COc1ccc(-c2nc3ccccc3s2)cc1O	i	i	i	-90
CCN(CC)c1ccc(/C=N/n2c(C)cc(C)cc2=O)cc1	i	i	i	-123.3
Cc1ccc(C2C(C(=O)c3sc(C)nc3C)=C(O)C(=O)N2CCN(C)C)o1 (stereo unspecified)	i	i	i	i
C/C(=N\S(=O)(=O)c1ccc(C)cc1)Nc1cc(C(C)C)c(O)cc1C	i	i	i	?
CC1=C(C(=O)Nc2cccc(F)c2)C(c2ccsc2)C2=C(CC(C)(C)CC2=O)N1 (stereo unspecified)	i	i	nt	-81
COc1ccc2c(Cl)cc(NC(=S)Nc3ccccc3)nc2c1	i	i[11.4 µM]	nt	nt
COC(=O)c1cc(Cl)c(NC(=O)/C=C/c2ccc(OC)cc2)cc1OC	i	i	nt	-113.0
CC1CCCN(C(=O)CCc2ccccc2)C1 (stereo unspecified)	i	i	nt	-97
COc1ccc(-c2nc3c(c4c2C[C@H](c2ccccc2)OC4)CN(S(=O)(=O)c2ccc(NC(C)=O)cc2)CC3)c(C)c1	i	i[11.4 µM]	nt	nt
Cc1cc(C)n2c(SCC(=O)Nc3c(C)n(C)n(-c4ccccc4)c3=O)nnc2n1	i	i	i	?
CCCCNC(=O)N1CCc2ccccc2C1	i	i	nt	-114
Cc1cc(NC(=O)CSc2ccc3nnc(-c4cccs4)n3n2)no1	i	i	i	-106
O=C1c2cccc3cccc(c23)C(=O)N1c1ccncc1	i	i	i	-100
C[C@@H](CN(C)C)CN1c2ccccc2CCc2ccccc21	i	i	i	nt
CCN1C(=C(C#N)C#N)C=Cc2ccccc21	i	nt	nt	nt
SMILES	IMPase Li cell	12-hLO inh	IMPase inh	PNC inhibitor
C=C[C@](C)(O)CCC1C(=C)CC(OC(C)=O)C2C(C)(C)CCCC12C (stereo partly specified)	i	i	nt	nt
COc1ccc(C(=O)NC(=S)Nc2ccc(N3CCCC3)cc2)cc1	i	nt	nt	nt
OCCN1CCN(c2nc(NCc3ccco3)c3ccccc3n2)CC1	i	i	?	-88.0
CCOc1ccc(CC(=O)Nc2sc(Cc3ccccc3)c(C)c2C(N)=O)cc1OCC	i	i	i	i
O=C(O)CCc1ccc(-c2ccc(Cl)cc2)o1	i	i	i	i
Cc1ccc2nc(Nc3ccccc3)c(/C=N/O)c(=O)n2c1	i	i	i	-100.0
CCN1CCN(c2cc3c(cc2F)c(=O)c(C(=O)O)cn3C2CC2)CC1	i	i	nt	-114.6
O=C(COC(=O)Cc1cn2ccsc2n1)Nc1nc2ccccc2s1	i	i	i	-100.0
CC(NC(=O)CC(O)(C(F)(F)F)C(F)(F)F)c1ccccc1 (stereo unspecified)	i	i	i	-88
CC(C)N(C(=O)CSc1nnc(NC(=O)Cc2cccs2)s1)C(C)C	i	nt	nt	nt
CCOC(=O)CSc1nc2ccccc2c(=O)n1Cc1ccco1	i	i	i	i
O=[N+]([O-])c1ccc(-c2nnc(-c3ccccc3)c(NCCCO)n2)cc1	i	i	nt	-85
O=S(=O)(c1ccc(Br)cc1)N1CCn2c(nc3ccccc32)C1	i	i	i	i
COCCNc1ncnc2ccc(-c3ccc(C(=O)N(C)C)cc3)cc12	i	nt	nt	nt
CC(NC(=O)Cc1ccccc1)c1ccc(F)cc1 (stereo unspecified)	i	i	i	i
CN(CCNC(=O)CCNC(=O)Cn1ccc2ccccc2c1=O)Cc1ccccc1	nt	i	i	i
COC(=O)CC1Oc2cc3oc4c5ccccc5oc(=O)c4c3cc2O1 (stereo unspecified)	i	i	nt	nt
CCOC(=O)C1=C(C)NC2=C(C(=O)c3ccccc32)C1c1ccc(O)cc1 (stereo unspecified)	i	i	nt	i
Cc1cccn2c(=O)c(C=Nc3ccc(Cl)cc3)c(NCCO)nc12	i	i	i	-100
Cc1ccc2cc(CN(CCN(C)C)C(=S)Nc3ccccc3)c(=O)[nH]c2c1C	i	nt	nt	nt
COc1ccc(OC)c(NC(=O)CSc2nnc(CNc3ccc(F)cc3)o2)c1	i	i	i	i
O=C(CC(NC(=O)c1ccccc1Cl)c1ccccc1)NCCc1ccc(Cl)cc1 (stereo unspecified)	i	i	i	-108
O=C(Oc1ccc2ccccc2c1Cl)N1CCCC1	i	i	i	-89
CN(C)c1ccnc(-c2ccccc2C(F)(F)F)n1	i	i	nt	nt
COc1ccc(/C=C2\SC(=O)N=C2N)cc1	i	i	nt	-104.5
SMILES	IMPase Li cell	12-hLO inh	IMPase inh	PNC inhibitor
COc1cc(OC)nc(NC(=O)CS(=O)(=O)c2ccccc2)n1	i	i	i	-119
COc1ccc(NC(=O)/C(C#N)=C/c2c(C)nn(-c3ccc(F)cc3)c2Cl)cc1Cl	i	i	nt	-83
Cc1ccc2nc(SC(C)C(=O)Nc3cccc([N+](=O)[O-])c3)[nH]c2c1 (stereo unspecified)	i	i	nt	-84
CCCSc1nc(-c2ccc(OC)cc2)cc(-c2ccccc2OC)c1C#N	nt	nt	i	nt
CC(C)(C)C(=O)NC1CCN(C(=O)N2CCCC2)CC1	i	i	i	i
NC(=O)c1nsc(C(=O)N(CCc2ccccc2)C(C(=O)NC2CCCC2)c2ccco2)c1N (stereo unspecified)	i	i	i	i
CCOc1ccc(OCc2ccc(C(=O)N/N=C(\C)c3ccccn3)cc2)cc1	i	nt	nt	nt
CC1=C(C(=O)Nc2ccccc2)C(c2ccc(O)cc2)n2nc(-c3ccc(Cl)cc3)nc2N1 (stereo unspecified)	nt	nt	i	nt
O=C(C1c2ccccc2Oc2ccccc21)N1CCN(c2ccc(Cl)cc2)CC1	i	i	i	-89
CCN(c1cccc(C)c1)S(=O)(=O)c1ccc(O)c(C(=O)O)c1	nt	i	nt	nt
CCOC(=O)CSc1nc2c(sc3ccc([N+](=O)[O-])cc32)c(=O)n1Cc1ccco1	i	i	nt	-86.6

Source: PubChem BioAssay (National Center for Advancing Translational Sciences (NCATS))
